{
  "source": "PubChem BioAssay (NCATS)",
  "note": "Inconclusive results are not listed. Entries that show only a call come without a potency. Calls of active or inactive are those of the source. Calls follow the shape of the dose curve; as a rule, active = well fitted curve in the direction sought with a large enough effect in the signal ratio, with a control signal flat (not every such curve was filed as active); inconclusive = small, poorly fitted or top-dose-only effect, or effect the other way, or a change in a side signal; inactive = no such curve, though single readings can be large or run the other way; the % refers to the signal ratio.",
  "data": [
    {"target": "Tyrosine-protein phosphatase non-receptor type substrate 1 (Homo sapiens) + Leukocyte surface antigen CD47 (Homo sapiens) (UniProt P78324+Q08722)", "sequence (P78324 whole entry, looked up)": "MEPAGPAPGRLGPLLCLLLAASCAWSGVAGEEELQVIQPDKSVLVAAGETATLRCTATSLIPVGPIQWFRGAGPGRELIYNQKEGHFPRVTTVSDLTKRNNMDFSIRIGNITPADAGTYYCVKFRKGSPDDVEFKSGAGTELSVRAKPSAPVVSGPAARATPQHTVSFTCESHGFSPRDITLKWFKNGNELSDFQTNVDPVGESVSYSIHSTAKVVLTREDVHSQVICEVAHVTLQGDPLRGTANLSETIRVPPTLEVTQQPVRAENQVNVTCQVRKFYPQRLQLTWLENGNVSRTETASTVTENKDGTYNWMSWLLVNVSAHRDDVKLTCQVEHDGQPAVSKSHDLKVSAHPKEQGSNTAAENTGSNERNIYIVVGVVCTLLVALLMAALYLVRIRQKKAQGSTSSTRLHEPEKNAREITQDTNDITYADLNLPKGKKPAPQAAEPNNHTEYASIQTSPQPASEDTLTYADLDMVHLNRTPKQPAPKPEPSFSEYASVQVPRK", "sequence (Q08722 whole entry, looked up)": "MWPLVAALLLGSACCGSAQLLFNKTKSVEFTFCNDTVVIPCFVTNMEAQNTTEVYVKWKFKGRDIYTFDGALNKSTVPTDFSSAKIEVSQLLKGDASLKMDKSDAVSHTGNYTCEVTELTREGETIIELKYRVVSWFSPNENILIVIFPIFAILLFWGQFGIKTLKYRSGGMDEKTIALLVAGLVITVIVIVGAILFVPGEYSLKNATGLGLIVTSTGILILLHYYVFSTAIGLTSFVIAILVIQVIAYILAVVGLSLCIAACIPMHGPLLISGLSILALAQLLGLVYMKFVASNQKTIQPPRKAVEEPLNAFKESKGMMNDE", "assay": "CD47-SIRPalpha protein protein interaction - LANCE assay qHTS validation (AID 1347057)", "conditions": "Recombinant CD47-His / biotin-SIRPalpha, TR-FRET ratio; series mostly up to 38.3 µM", "text": "SIRPalpha is a myeloid cell expressed immunomodulatory receptor that binds the tumor expressed immune checkpoint CD47. Therapeutic disruption of this interaction leads to immune-mediated tumor rejection. This assay was used to quantitate CD47-SIRPalpha binding biochemically and evaluate chemical libraries for novel CD47-SIRPalpha inhibitors. To recapitulate the biological interaction of CD47 and SIRPalpha, we designed expression constructs to produce their recombinant, soluble, extracellular interaction domains. CD47 was produced with an N-terminal 6His tag. SIRPalpha was produced with an N-terminal Avi-Tag for site-specific biotin incorporation. The CD47-SIRPalpha interaction was measured by TR-FRET using affinity tag linked reagents (anti-6His-Eu donor and streptavidin-APC acceptor). SIRPalpha without biotin incorporation was used as a positive control inhibitor.\nPROTOCOL TABLE (as described by Miller, T. et al. 2019)\nSEQUENCE No. (e.g., 1, 2, 3, etc.); […] (e.g., Cells, Incubation, Reagent, etc.); VALUE and DESCRIPTION.\n1a. Reagent. 3 uL CD47-His (12.5 nM) and Anti-His Eu Donor reagent (3 nM) added to respective wells in Assay buffer; white/solid bottom high base, med bind 1536-well plates (Greiner 789075)\n1b. Reagent. 2 uL Assay buffer negative control for background fluorescence\n2. Reagent. 23 nL library compounds (7-pt, 1:4 intraplate titration series) or DMSO control transferred by Pin Tool\n3. Centrifuge. Centrifuge plate for 30 s at 1000 RPM\n4. Incubation.#Incubate reagents at room temperature for 30 min, protected from light\n5. Reagent. 2 uL SIRPalpha-biotin (100 nM) in Assay buffer\n6. Incubation.#Incubate reagents at room temperature for 30 min, protected from light\n7. Reagent. 1 uL SAV-APC (26 nM) acceptor reagent added to respective wells\n8. Centrifuge. Centrifuge plate for 30 s at 1000 RPM\n9. Incubation. Incubate reagents at room temperature for 30 min, protected from light\n10. Detector. Measure Top TR-FRET on EnVision (Eu/APC filter set); calculate ratio Ch1/Ch2\n1. Assay buffer composition.#Phosphate buffered saline (PBS; 10 mM Phosphate, 137 mM NaCl, and 2.7 mM KCl; pH 7.4), 0.05% IGEPAL CA-630\n2. 23nL of […] library compounds (7 plates) or DMSO vehicle control transferred to 9 Greiner white/solid bottom high base, TC plates in 7 interplate 1:5 titrations (see Yasgar, A. et al. 2008) with Pintool. Two of the 9 plates are DMSO-only in compound field at beginning and end of compound library-treated plates.\n10. Detector settings#Mirror = LANCE/DELFIA Dual Enh; Ex. Filter = UV2[TRF] 320; Em. Filter = APC 665; 2nd Em. Filter = Europium 615; Measurement h = 6.5; Ex. light (%) = 100; Delay = 60 us; Window t = 100 us; No. Seq. windows = 1; Time between flashes = 2000us; No. of flashes = 100; No. of flashes for 2nd detector = 100; Calculation: \"Ratio Ch1/Ch2\"", "values": [
      {"smiles": "N=C(N)SCCc1cnc[nH]1", "Potency": "inactive"},
      {"smiles": "CC(=O)O[C@H]1Cc2ccccc2N(C(N)=O)c2ccccc21", "Potency": "inactive"},
      {"smiles": "CC1=C(/C=C/C(C)=C/C=C/C(C)=C\\C(=O)O)C(C)(C)CCC1", "Potency": "inactive"},
      {"smiles": "C[C@H](NC(=O)/C(C#N)=C/c1ccc(O)c(O)c1)c1ccccc1", "Potency": "inactive"},
      {"smiles": "COc1cc(CC(=O)O)ccc1O", "Potency": "inactive"},
      {"smiles": "OC[C@H]1O[C@@H](n2cnc3cncnc32)[C@H](O)[C@@H]1O", "Potency": "inactive"},
      {"smiles": "C=CC[C@H](N)C(=O)O", "Potency": "inactive"},
      {"smiles": "Clc1nccc2c1ccc1ccccc12", "Potency": "inactive"},
      {"smiles": "N[C@@H](CS(=O)O)C(=O)O", "Potency": "inactive"},
      {"smiles": "NC(N)=N[C@@H](CCC(=O)O)C(=O)O", "Potency": "inactive"},
      {"smiles": "O=S(=O)(c1cccc2c(Cl)cccc12)N1CCCNCC1", "Potency": "inactive"},
      {"smiles": "NC(N)=NC(N)=Nc1ccccc1", "Potency": "inactive"},
      {"smiles": "CN(C)CCCc1cc(C(=O)Nc2ccc(-c3ccncc3)cc2)ccc1O", "Potency": "inactive"},
      {"smiles": "N=C(N)SCCN", "Potency": "inactive"},
      {"smiles": "COc1ccc(NC(=O)c2ccc(-c3ccc(-c4noc(C)n4)cc3C)cc2)cc1N1CCN(C)CC1", "Potency": "inactive"},
      {"smiles": "C[C@@]1(C2CCCC2)Cc2cc(OCC(=O)O)c(Cl)c(Cl)c2C1=O", "Potency": "inactive"},
      {"smiles": "CC(C)Cn1c(=O)n(C)c(=O)c2[nH]cnc21", "Potency": "inactive"},
      {"smiles": "NC(Cc1cccc(-c2ccccc2CP(=O)(O)O)c1)C(=O)O", "note": "(stereo not given)", "Potency": "inactive"},
      {"smiles": "Nc1ncnc2c1c(-c1ccc(Oc3ccccc3)cc1)cn2C1CCCC1", "Potency": "inactive"},
      {"smiles": "Nc1nc2c(cnn2CCc2ccccc2)c2nc(-c3ccco3)nn12", "Potency": "inactive"},
      {"smiles": "OC1(c2ccc(Cl)cc2)CCN(Cc2c[nH]c3ccccc23)CC1", "Potency": "inactive"},
      {"smiles": "NC(C(=O)N[C@@H]1C(=O)N2C(C(=O)O)=C(Cl)CS[C@H]12)c1ccccc1", "note": "(stereo not given in full)", "Potency": "inactive"},
      {"smiles": "Cc1cccc(C(=O)NCN2CCN(c3ccccc3C#N)CC2)c1", "Potency": "inactive"},
      {"smiles": "NCC(O)c1ccc(O)c(O)c1", "note": "(stereo not given)", "Potency": "inactive"},
      {"smiles": "CCCc1c(OCCCOc2ccc(OCC(=O)O)cc2)ccc(C(C)=O)c1O", "Potency": "inactive"},
      {"smiles": "COC(=O)C1=C(C)NC(C)=C([N+](=O)[O-])C1c1ccccc1C(F)(F)F", "note": "(stereo not given)", "Potency": "inactive"},
      {"smiles": "[Li+]", "Potency": "inactive"},
      {"smiles": "CC(C)(C)c1ccc(/C=C/C(=O)Nc2ccc3c(c2)OCCO3)cc1", "Potency": "inactive"},
      {"smiles": "CN(CC[C@@H](Oc1ccc(C(F)(F)F)cc1)c1ccccc1)CC(=O)O", "Potency": "inactive"},
      {"smiles": "CO/N=C(\\C(=O)N[C@@H]1C(=O)N2C(C(=O)O)=C(CSc3nc(=O)c(O)nn3C)CSC12)c1csc(N)n1", "note": "(stereo not given in full)", "Potency": "inactive"},
      {"smiles": "CC1CNCCN1S(=O)(=O)c1cccc2cnccc12", "note": "(stereo not given)", "Potency": "inactive"},
      {"smiles": "COc1cc(C(O)CO)ccc1O", "note": "(stereo not given)", "Potency": "inactive"},
      {"smiles": "O=c1cc(-c2ccccc2F)[nH]c2cc3c(cc12)OCO3", "Potency": "inactive"},
      {"smiles": "C[C@H](O)C(=O)C1=Nc2c(nc(N)[nH]c2=O)NC1", "Potency": "inactive"},
      {"smiles": "Cc1nc(N=Nc2ccc(S(=O)(=O)O)cc2S(=O)(=O)O)c(COP(=O)(O)O)c(C=O)c1O", "Potency": "inactive"},
      {"smiles": "Cc1nc(N=Nc2ccc(C(=O)O)cc2)c(COP(=O)(O)O)c(C=O)c1O", "Potency": "inactive"},
      {"smiles": "C=C1C[C@@]23CC[C@H]4[C@@](C)(CCC[C@@]4(C)C(=O)OC4OC(CO)C(O)C(O)C4O)[C@@H]2CC[C@]1(OC1OC(CO)C(O)C(O)C1OC1OC(CO)C(O)C(O)C1O)C3", "note": "(stereo not given in full)", "Potency": "inactive"},
      {"smiles": "N[C@@H](Cc1ccc(F)cc1)C(=O)O", "Potency": "inactive"},
      {"smiles": "Cn1cc(C(F)(F)F)nc1-c1ccc(OCC(O)CNCCOc2ccc(O)c(C(N)=O)c2)cc1", "note": "(stereo not given)", "Potency": "inactive"},
      {"smiles": "O=C(O)[C@H]1NCCC[C@H]1C(=O)O", "Potency": "inactive"}
    ]}
  ]
}
